Assay outcomes (PubChem)
Tau FP inhib – qHTS for Inhibitors of Tau Fibril Formation, Fluorescence Polarization; Microtubule-associated protein tau (Homo sapiens), P10636; Potency, µM (highest dose often 57.7 µM), without a hit: at the highest dose activity, negative = inhibition, usual class: inhibitors; hit rate 0.39% among 280,000; K18 P301L tau heparin fibrillization, Alexa594 FP, 6 h; further: nearly all actives have a fitted effect of over 55% in size
Target sequence (P10636 561-689 P618L limits assumed): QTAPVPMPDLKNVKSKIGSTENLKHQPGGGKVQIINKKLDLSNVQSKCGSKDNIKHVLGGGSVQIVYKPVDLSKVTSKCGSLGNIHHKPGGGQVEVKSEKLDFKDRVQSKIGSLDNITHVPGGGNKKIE
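Steps: dispense K18 P301L tau (15 uM plus 0.24 uM Alexa 594 tracer, final) in pH 7 sodium acetate; add compound; add heparin (20 uM final); incubate 6 hr, 37 C; add ThT (30 uM final); after 1 hr ambient, read FP.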
Tau fluor cs – Counterscreen qHTS for Inhibitors of Tau Fibril Formation, Fluorescence Polarization; tau K18 P301L Alexa594 fluorescence, heparin fibrillization; Potency, µM (series often up to 57.7 µM), for inactives: at the highest dose activity change, negative = decrease; hit rate 0.93% among 280,000; further: nearly all actives have a fitted effect of over 55% in size
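Human tau K18 P301L (15 uM unlabeled, 0.24 uM Alexa 594-labeled) in 100 mM sodium acetate pH 7 with 20 uM heparin, 6 hr at 37 C. ThT 30 uM added, 1 hr ambient; Alexa 594 FP and total fluorescence read at 555/632 nm.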
Gal4-VP16 FLuc – VP16 counterscreen qHTS for inhibitors of ROR gamma transcriptional activity; Potency, µM (highest dose often 53.6 µM), for inactives: at the top dose activity, negative = inhibition, most hits filed as inhibitors; AID 2546, 2010; hit rate 3.5% among 310,000; Drosophila S2 Gal4-VP16 UAS-luciferase, luminescence, 20 h;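 further: Gal4-VP16 expression switched on by copper sulfate through the metallothionein promoter; nearly all actives have a fitted effect of over 50% in size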
Tau fibril ThT – qHTS for Inhibitors of Tau Fibril Formation, Thioflavin T Binding; Microtubule-associated protein tau (Homo sapiens), P10636; hit rate 2.1% among 270,000; recombinant tau K18 P301L, heparin-induced fibrillization, ThT fluorescence; AID 1460, 2008; Potency, µM (top dose mostly 57.4 µM), for the others: at the top dose activity, negative = inhibition, most hits filed as inhibitors; further: nearly all actives have a fitted effect of over 55% in size
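Fibril formation assay: tau K18 P301L at 15 uM with trace Alexa 594 label, heparin inducer 20 uM, pH 7 sodium acetate buffer, 37 C for 6 hr; endpoint ThT signal.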
RORgamma inh – qHTS for inhibitors of ROR gamma transcriptional activity | Drosophila S2 Gal4-RORgamma UAS-luciferase reporter, 20 h | hit rate 5.4% among 310,000 | AID 2551, 2010 | Potency, µM (titrated, usually from 53.6 µM), without a hit: top-dose activity change, negative = inhibition, usual class: inhibitors; further: nearly all actives have a fitted effect of over 60% in size
Target sequence (P51450 whole entry, looked up, the tested form may be a part): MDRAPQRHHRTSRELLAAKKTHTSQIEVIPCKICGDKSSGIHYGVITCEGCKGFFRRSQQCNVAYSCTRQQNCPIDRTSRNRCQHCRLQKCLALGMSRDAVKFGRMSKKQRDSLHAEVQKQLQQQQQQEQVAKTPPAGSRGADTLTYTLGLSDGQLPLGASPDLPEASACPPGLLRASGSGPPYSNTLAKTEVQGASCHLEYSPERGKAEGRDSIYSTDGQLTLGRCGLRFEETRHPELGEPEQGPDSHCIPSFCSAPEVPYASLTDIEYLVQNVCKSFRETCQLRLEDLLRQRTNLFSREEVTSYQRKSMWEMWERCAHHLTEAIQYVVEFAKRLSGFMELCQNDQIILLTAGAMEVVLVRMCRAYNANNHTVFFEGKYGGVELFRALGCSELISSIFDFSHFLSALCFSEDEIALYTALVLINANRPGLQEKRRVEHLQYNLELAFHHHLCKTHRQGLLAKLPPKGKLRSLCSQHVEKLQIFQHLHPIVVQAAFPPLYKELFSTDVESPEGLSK
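Compounds are pin-transferred onto Drosophila Schneider cells expressing a copper-inducible Gal4–ROR gamma transactivation domain fusion. After 1 hr, copper sulfate is added to 700 uM final; luciferase is read 20 hr later.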
An asterisk follows results filed as active; u = inconclusive; x = not tested or not shown; [ ] = another dose, or the depositor's remark. This is a sample that favours compounds with a hit; in the whole collection about 7.3% have one here. The call rests on the fitted dose curve; in most records, active means well fitted curve in the direction sought with a large enough effect; inconclusive means small, poorly fitted or top-dose-only effect, or another doubt; inactive means no such curve, though single readings can be large; an effect the other way counts as inactive or inconclusive. On the % scale 0 is the no-effect control and ±100 the full control effect; potency means the concentration at half of the fitted maximal effect.

SMILES	Tau FP inhib	Tau fluor cs	Gal4-VP16 FLuc	Tau fibril ThT	RORgamma inh
CSCSC1=C(C#N)C(c2ccc(Cl)cc2)C(C(C)=O)=C(C)N1 (centres undefined)	-2.9%	-27.1%	u	-12.3%	14.1µM*
CC(C)C[C@@H](CC(=O)N[C@@H](CCCN)CC(=O)N[C@@H]1CCCC[C@H]1C(=O)N[C@H](CC(=O)N[C@@H](CCC(=O)O)CC(=O)O)CC(C)C)NC(=O)[C@@H]1CNCC[C@H]1N	0.6%	-2.3%	-1.0%	-4.9%	-27.8%
NC(=O)C1O[C@@H](O)[C@H](O)[C@@H](O)[C@H]1O (some centres undefined)	x	x	-3.1%	x	-5.8%
CCC1CCCCN1C(=S)NC(=O)c1cc(S(=O)(=O)N2CCOCC2)ccc1C (centres undefined)	-1.7%	-15.7%	3.98µM*	-9.0%	2.24µM*
O=C(Nc1ccc(N2CCOCC2)cc1)c1cnccn1	x	x	7.94µM*	x	5.01µM*
O=C(Nc1nc2cc3c(cc2s1)OCCO3)c1ccco1	x	x	6.31µM*	x	2.51µM*
CCCOC(=O)c1ccc(NC(=O)Cc2cccs2)cc1	x	x	14.5%	x	26.2%
CCc1ccc2oc(-c3cc(NC(=O)c4cccs4)ccc3Cl)nc2c1	12.6µM*	u	x	-7.9%	x
CCCOc1ccc(N)cc1N	7.08µM*	11.2µM*[quencher]	u	3.16µM*	4.47µM*
Cc1cc(C)cc(NC(=O)c2cc(C)nc3ccccc23)c1	x	x	-5.5%	x	3.4%
O=C(NC(=S)N1CCCCCC1)c1ccccc1	x	x	1.78µM*	x	1.41µM*
CCNc1c(NC(=O)c2ccccc2OCC)c(=O)oc2ccccc12	-1.3%	-5.8%	x	-12.2%	x
COc1ccc(C(=O)Nc2nnc(SCC(=O)NC3CCCC3)s2)c(OC)c1	x	x	u	x	3.16µM*
C/C(=N\NC(=S)Nc1ccc(C)c(C)c1)c1ccc(N2CCOCC2)cc1	-3.3%	-0.9%	u	-0.1%	14.1µM*
CSc1nncn1/N=C/c1ccc([N+](=O)[O-])cc1	3.1%	-0.7%	u	u	-13.7%
Cc1ccc2nc(-c3ccc4c(c3)OCCO4)cn2c1	-1.2%	-8.4%	1.12µM*	u	0.398µM*
CCc1ccc(CNC(=O)Cn2nc(C)c3nn(-c4ccc(Cl)cc4)c(C)c3c2=O)cc1	8.1%	-1.4%	x	1.8%	x
O=C(Nc1nc2ccccc2s1)c1cc(-c2ccco2)nc2ccccc12	-2.6%	-29.0%	12.6µM*	u	u
COC(=O)c1ccccc1NC(=O)c1nc(S(=O)(=O)Cc2ccccc2F)ncc1Cl	u	-9.9%	x	u	x
N#CC1=C(SCC(=O)c2ccc(Br)cc2)NC2=C(C(=O)CCC2)C1c1ccco1 (centres undefined)	-15.0%	u	-9.0%	14.1µM*	21.9%
COCC(=O)N/N=C\c1ccc(OC/C=C/c2ccccc2)c(OC)c1	x	x	u	x	12.6µM*
COc1ccc(-n2cc(-c3ccccc3)c3c(=O)[nH]cnc32)cc1	-4.0%	-24.1%	18.4%	u	-41.2%
COc1ccc(NC(=S)NNC(=O)COc2ccc(Cl)cc2Cl)cc1	-4.4%	4.2%	-7.2%	6.1%	u
COc1cc(/C=C/C(=O)c2cccc([N+](=O)[O-])c2)cc(OC)c1OC	0.1%	u	u	u	15.8µM*
COc1cc(/C(O)=C(\C#N)c2nc3ccccc3[nH]2)cc(OC)c1OC	x	x	u	x	11.2µM*
SMILES	Tau FP inhib	Tau fluor cs	Gal4-VP16 FLuc	Tau fibril ThT	RORgamma inh
N[C@@H](Cc1ccc(O)c(O)c1)C(=O)O	x	x	-10.4%[17 µM]	x	-8.4%[16.9 µM]
C=CCn1c(C)cc(C2=NNC(=NCc3ccccc3)SC2)c1C	3.5%	u	-5.1%[10 µM]	u	23.5%
CCOc1ccc(C(c2nnnn2C(C)(C)C)N2CCN(C(=O)c3ccco3)CC2)cc1 (centres undefined)	x	x	7.8%	x	-0.9%
CCCC1=C/C(=C/c2ccc(-c3ccccc3OC)o2)C(=O)O1	-12.0%	u	-3.8%	12.6µM*	15.8%
Cc1ccc(NC(=S)Nc2cc(C(=O)O)ccc2N2CC3CC(C2)c2cccc(=O)n2C3)cc1C (centres undefined)	2.2%	-26.8%	20µM*	-18.5%	5.01µM*
O=C(CCCCC(=O)NCCc1ccccc1)NCCc1ccccc1	x	x	2.6%	x	9.8%
Cc1ccc(CNC(=O)CN(C)S(=O)(=O)c2cccs2)cc1	-0.7%	-7.9%	10.7%	-0.1%	26.4%
CC(=O)Oc1ccc(N2C(=O)C3C(C2=O)C(C(=O)c2ccc(Cl)cc2)N2CCCC32)cc1 (centres undefined)	u	-16.1%	14.1µM*	35.5µM*	-7.8%
CC(C)NC(=S)NCc1cccs1	-5.5%	2.8%	-5.4%	2.2%	u
COc1ccc(S(=O)(=O)Nc2noc3ccccc23)cc1	x	x	-20.0%	x	3.1%
Cc1ccc(/C=N/Nc2nc(N3CCCCC3)nc(N3CCCCC3)n2)o1	0.7%	-25.7%	u	u	8.91µM*
CCOc1ccc(NS(=O)(=O)c2ccc3[nH]c4c(c3c2)CCCCC4)cc1	9.6%	14.1µM*[quencher]	x	-6.0%	x
CCc1ccc2oc(-c3cc(N)ccc3O)nc2c1	10.9%	u	3.98µM*	u	2.51µM*
Cc1cccn2c(=O)c3cc(C(=O)NCCc4ccccc4)c(=N)n(CCCn4ccnc4)c3nc12	25.1µM*	11.2µM*[quencher]	u	11.2µM*	-12.0%
CSc1ncc(C(=O)Nc2c(C)cccc2C)c(-c2ccccc2)n1	-12.9%	-10.3%	x	-8.6%	x
CC1CN(C(=S)Nc2ccccc2)CC(C)O1 (centres undefined)	x	x	-17.7%	x	-31.2%
COc1ccc(OC)c(CNC(=O)C(C)n2nc(C)c3c(C)n(-c4ccccc4)nc3c2=O)c1 (centres undefined)	x	x	7.1%	x	-5.7%
CCCn1cnc2scc(-c3ccc(C)c(C)c3)c2c1=O	x	x	-5.1%	x	20.1%
CCOC(=O)CSc1nnc(-c2ccc(OC)cc2OC)o1	1.6%	-2.7%	u	-7.9%	8.91µM*
Cc1nc2ccccc2n1Cc1ccccc1	x	x	u	x	0.5%[1.91 µM]
O=C(N/N=C/c1cc(Cl)cc([N+](=O)[O-])c1O)C1CC1	3.1%	-16.8%	2µM*	15.8µM*	0.631µM*
CCc1ccc(NS(=O)(=O)c2ccc3[nH]cc(C(=O)NCc4ccc(C)cc4)c(=O)c3c2)cc1	3.55µM*	u	x	9.7%	x
O=P(O)(O)OC(CO)CO	x	x	-1.4%	x	26.0%
Cc1ccc(CNc2ccc3c(c2)OCO3)c(C)c1	u	u	10.8%	12.6µM*	17.3%
CON/C=N/C(=S)Nc1ncc(C(F)(F)F)cc1Cl	4.0%	13.0%	u	11.0%	0.562µM*
